Tests used:
Test in all cases: DAPPL (digital affinity profiling via proximity ligation, sequencing); 10 mM Tris-HCl pH 7.5, 50 mM NaCl, 1 mM DTT, 4% glycerol, room temperature, 30 min; GST-TFs on glutathione beads, 16-mer random dsDNA library, 0.1% formaldehyde crosslink after washing; high values mean tight binding
Settings in all cases: protein: recombinant; tags: N-terminal GST; dsDNA, one strand shown
[1] = molecular target: T1, ELK1 (Homo sapiens, UniProt P19419 1-428)
T1 sequence: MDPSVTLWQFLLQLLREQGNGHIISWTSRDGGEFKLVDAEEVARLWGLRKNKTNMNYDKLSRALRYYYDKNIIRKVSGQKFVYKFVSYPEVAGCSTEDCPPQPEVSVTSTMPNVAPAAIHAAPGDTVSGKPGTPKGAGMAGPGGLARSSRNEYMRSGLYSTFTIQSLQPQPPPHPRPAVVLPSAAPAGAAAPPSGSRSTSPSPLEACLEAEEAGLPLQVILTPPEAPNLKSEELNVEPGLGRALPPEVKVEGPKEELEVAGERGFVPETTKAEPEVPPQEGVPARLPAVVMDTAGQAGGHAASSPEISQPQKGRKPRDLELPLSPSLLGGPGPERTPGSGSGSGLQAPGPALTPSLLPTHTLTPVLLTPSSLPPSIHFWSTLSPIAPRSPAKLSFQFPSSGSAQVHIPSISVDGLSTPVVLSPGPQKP
Summary of the method: (§1)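 A tag-only sample was pooled with DNA-barcoded human transcription factors that had been expressed in yeast as GST fusions and captured on glutathione beads. The pools were incubated for 30 min at room temperature with 200 nmole of a random double-stranded 16-mer DNA library in Tris/NaCl/DTT/glycerol buffer, then washed, crosslinked with 0.1% formaldehyde, proximity-ligated (BsaI/T4 ligase, 1 h, 37 °C), PCR-amplified and sequenced on an Illumina NextSeq500. Binding signal is each hexamer's read frequency for a factor divided by its frequency for the tag-only sample.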

[2] = molecular target: T2, ERG (Homo sapiens, UniProt P11308 1-479)
T2 sequence: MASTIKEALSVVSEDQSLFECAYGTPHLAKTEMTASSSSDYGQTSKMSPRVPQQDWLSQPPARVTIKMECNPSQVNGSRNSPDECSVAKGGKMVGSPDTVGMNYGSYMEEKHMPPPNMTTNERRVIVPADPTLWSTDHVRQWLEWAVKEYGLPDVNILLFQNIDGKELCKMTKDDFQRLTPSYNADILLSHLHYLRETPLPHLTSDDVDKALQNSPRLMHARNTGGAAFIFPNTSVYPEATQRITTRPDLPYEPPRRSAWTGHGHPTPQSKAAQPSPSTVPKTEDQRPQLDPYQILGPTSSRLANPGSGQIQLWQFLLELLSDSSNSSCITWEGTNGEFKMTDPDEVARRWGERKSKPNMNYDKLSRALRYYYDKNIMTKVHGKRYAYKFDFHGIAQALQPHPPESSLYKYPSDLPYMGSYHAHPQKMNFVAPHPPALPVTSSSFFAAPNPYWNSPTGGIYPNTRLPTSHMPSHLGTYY
Summary of the method: as §1

[3] = molecular target: T3, EHF (Homo sapiens, UniProt Q9NZC4 1-300)
T3 sequence: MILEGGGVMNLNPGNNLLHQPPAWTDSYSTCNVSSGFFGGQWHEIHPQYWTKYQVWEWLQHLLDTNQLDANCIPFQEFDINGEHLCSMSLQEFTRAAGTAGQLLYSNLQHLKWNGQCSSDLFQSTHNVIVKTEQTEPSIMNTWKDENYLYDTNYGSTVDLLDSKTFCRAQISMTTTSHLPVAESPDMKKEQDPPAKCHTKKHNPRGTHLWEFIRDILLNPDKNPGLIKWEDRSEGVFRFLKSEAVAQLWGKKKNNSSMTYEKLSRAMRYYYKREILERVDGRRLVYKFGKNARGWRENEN
Summary of the method: as §1

[4] = molecular target: SPIB (Homo sapiens, UniProt Q01892 1-262)
SPIB, sequence (Q01892 whole entry): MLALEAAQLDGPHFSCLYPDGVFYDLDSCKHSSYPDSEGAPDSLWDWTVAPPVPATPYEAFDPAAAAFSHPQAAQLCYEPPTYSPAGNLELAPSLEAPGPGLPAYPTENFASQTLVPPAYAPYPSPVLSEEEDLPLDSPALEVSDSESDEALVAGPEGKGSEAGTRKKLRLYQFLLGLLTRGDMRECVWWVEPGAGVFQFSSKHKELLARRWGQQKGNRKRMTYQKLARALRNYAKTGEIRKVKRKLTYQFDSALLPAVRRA
Summary of the method: as §1

[5] = molecular target: T4, ELK3 (Homo sapiens, UniProt P41970 1-407)
T4 sequence: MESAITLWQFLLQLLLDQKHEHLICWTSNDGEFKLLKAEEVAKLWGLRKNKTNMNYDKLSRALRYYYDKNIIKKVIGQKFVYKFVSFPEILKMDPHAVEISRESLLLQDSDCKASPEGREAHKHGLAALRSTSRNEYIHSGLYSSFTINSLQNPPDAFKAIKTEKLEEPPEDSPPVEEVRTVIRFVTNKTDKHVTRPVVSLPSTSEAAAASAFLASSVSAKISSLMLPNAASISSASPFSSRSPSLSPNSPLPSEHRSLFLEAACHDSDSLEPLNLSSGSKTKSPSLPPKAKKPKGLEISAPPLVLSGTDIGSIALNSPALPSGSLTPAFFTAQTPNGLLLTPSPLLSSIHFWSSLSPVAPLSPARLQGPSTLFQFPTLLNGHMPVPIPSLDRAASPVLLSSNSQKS
Summary of the method: as §1

[6] = molecular target: T5, FEV (Homo sapiens, UniProt Q99581 1-238)
T5 sequence: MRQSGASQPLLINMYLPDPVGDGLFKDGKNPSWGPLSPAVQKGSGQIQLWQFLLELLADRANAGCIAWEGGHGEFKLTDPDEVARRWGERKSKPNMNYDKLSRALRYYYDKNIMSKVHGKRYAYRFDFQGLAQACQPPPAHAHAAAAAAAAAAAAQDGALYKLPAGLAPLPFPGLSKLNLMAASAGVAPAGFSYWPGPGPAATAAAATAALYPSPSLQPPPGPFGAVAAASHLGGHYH
Summary of the method: as §1

[7] = molecular target: T6, ELK4 (Homo sapiens, UniProt P28324-2 1-405)
T6 sequence: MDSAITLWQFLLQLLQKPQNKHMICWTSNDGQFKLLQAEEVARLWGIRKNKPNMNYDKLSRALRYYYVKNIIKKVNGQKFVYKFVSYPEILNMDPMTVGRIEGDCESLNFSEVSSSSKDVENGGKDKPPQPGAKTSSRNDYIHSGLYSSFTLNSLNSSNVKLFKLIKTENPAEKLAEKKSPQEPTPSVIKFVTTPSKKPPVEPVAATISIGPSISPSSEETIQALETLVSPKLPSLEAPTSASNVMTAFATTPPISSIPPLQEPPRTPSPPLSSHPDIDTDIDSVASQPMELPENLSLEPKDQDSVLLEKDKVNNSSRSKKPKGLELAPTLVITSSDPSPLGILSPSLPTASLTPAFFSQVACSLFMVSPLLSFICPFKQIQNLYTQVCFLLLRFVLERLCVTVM
Summary of the method: as §1

[8] = molecular target: T7, ETV2 (Homo sapiens, UniProt O00321 1-342)
T7 sequence: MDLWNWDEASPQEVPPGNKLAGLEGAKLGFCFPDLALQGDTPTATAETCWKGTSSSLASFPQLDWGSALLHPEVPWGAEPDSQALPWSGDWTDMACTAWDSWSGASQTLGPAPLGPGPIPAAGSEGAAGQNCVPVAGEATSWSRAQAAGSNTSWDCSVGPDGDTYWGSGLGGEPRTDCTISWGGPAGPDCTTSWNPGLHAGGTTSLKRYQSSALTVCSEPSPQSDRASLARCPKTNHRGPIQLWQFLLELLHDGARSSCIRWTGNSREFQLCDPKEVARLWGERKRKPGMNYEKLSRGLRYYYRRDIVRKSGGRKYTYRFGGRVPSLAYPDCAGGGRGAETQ
Summary of the method: as §1

[9] = molecular target: T8, ETV3L (Homo sapiens, UniProt Q6ZN32 1-361)
T8 sequence: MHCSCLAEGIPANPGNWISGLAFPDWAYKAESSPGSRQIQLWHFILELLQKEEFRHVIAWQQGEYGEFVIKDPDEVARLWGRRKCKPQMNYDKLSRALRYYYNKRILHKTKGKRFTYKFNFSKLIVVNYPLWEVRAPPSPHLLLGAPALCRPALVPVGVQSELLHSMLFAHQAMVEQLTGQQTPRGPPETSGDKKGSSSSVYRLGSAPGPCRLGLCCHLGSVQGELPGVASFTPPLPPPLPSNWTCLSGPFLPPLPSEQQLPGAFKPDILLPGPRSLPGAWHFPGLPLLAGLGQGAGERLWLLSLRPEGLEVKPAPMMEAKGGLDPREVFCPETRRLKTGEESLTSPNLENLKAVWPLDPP
Summary of the method: as §1

[10] = molecular target: T9, ETV3 (Homo sapiens, UniProt P41162-2 1-143)
T9 sequence: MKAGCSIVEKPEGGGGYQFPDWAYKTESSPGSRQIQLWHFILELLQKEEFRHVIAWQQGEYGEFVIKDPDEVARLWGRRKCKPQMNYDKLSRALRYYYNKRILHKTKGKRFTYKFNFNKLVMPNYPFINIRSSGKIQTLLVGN
Summary of the method: as §1

[11] = molecular target: ETV6 (Homo sapiens, UniProt P41212 1-452)
ETV6, sequence (P41212 whole entry): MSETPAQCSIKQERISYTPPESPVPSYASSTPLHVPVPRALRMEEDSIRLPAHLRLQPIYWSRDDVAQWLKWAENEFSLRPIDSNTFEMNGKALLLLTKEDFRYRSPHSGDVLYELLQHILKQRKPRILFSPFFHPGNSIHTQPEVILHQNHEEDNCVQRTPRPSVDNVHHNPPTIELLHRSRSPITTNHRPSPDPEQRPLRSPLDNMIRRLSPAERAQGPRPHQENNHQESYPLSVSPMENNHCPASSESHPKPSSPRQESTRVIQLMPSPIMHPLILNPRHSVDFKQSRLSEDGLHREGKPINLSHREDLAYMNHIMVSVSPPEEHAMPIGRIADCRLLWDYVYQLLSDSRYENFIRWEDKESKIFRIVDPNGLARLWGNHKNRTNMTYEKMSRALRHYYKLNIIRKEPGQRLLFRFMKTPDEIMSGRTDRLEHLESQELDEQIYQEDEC
Summary of the method: as §1

[12] = molecular target: T10, GABPA (Homo sapiens, UniProt Q06546 1-454)
T10 sequence: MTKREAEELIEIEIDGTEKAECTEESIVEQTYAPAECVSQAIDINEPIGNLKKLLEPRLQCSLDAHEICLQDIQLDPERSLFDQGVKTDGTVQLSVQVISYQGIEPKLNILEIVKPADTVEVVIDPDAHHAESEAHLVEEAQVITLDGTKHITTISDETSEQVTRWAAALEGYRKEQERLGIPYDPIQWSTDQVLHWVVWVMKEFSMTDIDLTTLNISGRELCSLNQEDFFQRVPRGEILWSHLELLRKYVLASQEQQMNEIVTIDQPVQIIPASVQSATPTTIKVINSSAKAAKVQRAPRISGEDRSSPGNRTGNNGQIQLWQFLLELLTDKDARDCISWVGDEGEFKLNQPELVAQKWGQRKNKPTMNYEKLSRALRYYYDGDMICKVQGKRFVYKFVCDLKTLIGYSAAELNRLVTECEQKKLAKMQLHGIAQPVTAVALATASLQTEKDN
Summary of the method: as §1

[13] = molecular target: ELF4 (Homo sapiens, UniProt Q99607 1-663)
ELF4, sequence (Q99607 whole entry): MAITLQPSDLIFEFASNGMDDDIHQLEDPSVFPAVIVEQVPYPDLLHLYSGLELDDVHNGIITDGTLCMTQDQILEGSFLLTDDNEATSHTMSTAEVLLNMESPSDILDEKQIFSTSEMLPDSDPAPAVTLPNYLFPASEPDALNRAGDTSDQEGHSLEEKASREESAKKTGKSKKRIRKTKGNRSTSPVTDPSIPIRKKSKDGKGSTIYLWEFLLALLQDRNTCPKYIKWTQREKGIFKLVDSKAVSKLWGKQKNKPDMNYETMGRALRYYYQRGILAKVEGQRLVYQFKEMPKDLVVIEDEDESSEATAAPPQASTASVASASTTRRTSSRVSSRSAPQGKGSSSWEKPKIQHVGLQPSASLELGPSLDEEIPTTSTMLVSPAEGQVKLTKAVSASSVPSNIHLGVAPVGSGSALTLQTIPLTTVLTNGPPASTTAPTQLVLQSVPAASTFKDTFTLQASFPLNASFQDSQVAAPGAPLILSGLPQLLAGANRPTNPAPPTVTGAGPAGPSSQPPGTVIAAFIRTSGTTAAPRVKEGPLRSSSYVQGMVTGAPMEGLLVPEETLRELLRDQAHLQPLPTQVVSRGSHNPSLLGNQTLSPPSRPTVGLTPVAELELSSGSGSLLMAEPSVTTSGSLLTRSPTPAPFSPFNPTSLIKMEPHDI
Summary of the method: as §1

[14] = molecular target: T11, ERF (Homo sapiens, UniProt P50548 1-548)
T11 sequence: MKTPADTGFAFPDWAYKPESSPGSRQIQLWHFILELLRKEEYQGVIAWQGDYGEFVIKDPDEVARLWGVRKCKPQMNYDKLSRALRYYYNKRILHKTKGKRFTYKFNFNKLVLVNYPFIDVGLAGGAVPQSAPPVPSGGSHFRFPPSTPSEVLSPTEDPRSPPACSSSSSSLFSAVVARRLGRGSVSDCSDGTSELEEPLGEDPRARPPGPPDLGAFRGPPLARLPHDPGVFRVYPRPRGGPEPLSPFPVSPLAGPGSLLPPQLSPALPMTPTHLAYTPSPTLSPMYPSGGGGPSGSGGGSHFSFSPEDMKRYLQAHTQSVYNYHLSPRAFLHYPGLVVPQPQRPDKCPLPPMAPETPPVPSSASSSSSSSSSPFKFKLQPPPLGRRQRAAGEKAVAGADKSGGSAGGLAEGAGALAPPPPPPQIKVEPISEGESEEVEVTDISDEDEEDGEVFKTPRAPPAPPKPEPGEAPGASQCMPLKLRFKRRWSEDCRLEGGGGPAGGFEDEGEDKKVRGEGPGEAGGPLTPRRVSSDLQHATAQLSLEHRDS
Summary of the method: as §1

Sequence | binding signal [1] | binding signal [2] | binding signal [3] | binding signal [4] | binding signal [5] | binding signal [6] | binding signal [7] | binding signal [8] | binding signal [9] | binding signal [10] | binding signal [11] | binding signal [12] | binding signal [13] | binding signal [14]
CCGGCG | 1.09 fold enrichment (6-mer frequency, TF over GST control) | 1.09 fold enrichment (6-mer frequency, TF over GST control) | 1.03 fold enrichment (6-mer frequency, TF over GST control) | 1.15 fold enrichment (6-mer frequency, TF over GST control) | 1.02 fold enrichment (6-mer frequency, TF over GST control) | 1.25 fold enrichment (6-mer frequency, TF over GST control) | 1.14 fold enrichment (6-mer frequency, TF over GST control) | 1.04 fold enrichment (6-mer frequency, TF over GST control) | 1.07 fold enrichment (6-mer frequency, TF over GST control) | 1.05 fold enrichment (6-mer frequency, TF over GST control) | 1.11 fold enrichment (6-mer frequency, TF over GST control) | – | – | –
GCAACA | 1.03 fold enrichment (6-mer frequency, TF over GST control) | – | – | – | – | – | 1.08 fold enrichment (6-mer frequency, TF over GST control) | 1.03 fold enrichment (6-mer frequency, TF over GST control) | – | – | 1.03 fold enrichment (6-mer frequency, TF over GST control) | 1.08 fold enrichment (6-mer frequency, TF over GST control) | 1.06 fold enrichment (6-mer frequency, TF over GST control) | 1.01 fold enrichment (6-mer frequency, TF over GST control)
